Screening data from PubChem BioAssay.
JMJD2A Tudor inh – JMJD2A Tudor domain (human) inhibition; 390,000 compounds, 4.4% hits; AID 504339; AlphaScreen JMJD2A-Tudor / H3K4me3 peptide binding; Potency, µM (doses to about 114 µM), without a hit: top-dose activity change, negative = inhibition, most hits filed as inhibitors; O75164; further: on the % scale 0 is the no-effect control and ±100 the full control effect; nearly all actives have a fitted effect of over 50% in size
Target sequence (O75164 whole entry, looked up, the tested form may be a part): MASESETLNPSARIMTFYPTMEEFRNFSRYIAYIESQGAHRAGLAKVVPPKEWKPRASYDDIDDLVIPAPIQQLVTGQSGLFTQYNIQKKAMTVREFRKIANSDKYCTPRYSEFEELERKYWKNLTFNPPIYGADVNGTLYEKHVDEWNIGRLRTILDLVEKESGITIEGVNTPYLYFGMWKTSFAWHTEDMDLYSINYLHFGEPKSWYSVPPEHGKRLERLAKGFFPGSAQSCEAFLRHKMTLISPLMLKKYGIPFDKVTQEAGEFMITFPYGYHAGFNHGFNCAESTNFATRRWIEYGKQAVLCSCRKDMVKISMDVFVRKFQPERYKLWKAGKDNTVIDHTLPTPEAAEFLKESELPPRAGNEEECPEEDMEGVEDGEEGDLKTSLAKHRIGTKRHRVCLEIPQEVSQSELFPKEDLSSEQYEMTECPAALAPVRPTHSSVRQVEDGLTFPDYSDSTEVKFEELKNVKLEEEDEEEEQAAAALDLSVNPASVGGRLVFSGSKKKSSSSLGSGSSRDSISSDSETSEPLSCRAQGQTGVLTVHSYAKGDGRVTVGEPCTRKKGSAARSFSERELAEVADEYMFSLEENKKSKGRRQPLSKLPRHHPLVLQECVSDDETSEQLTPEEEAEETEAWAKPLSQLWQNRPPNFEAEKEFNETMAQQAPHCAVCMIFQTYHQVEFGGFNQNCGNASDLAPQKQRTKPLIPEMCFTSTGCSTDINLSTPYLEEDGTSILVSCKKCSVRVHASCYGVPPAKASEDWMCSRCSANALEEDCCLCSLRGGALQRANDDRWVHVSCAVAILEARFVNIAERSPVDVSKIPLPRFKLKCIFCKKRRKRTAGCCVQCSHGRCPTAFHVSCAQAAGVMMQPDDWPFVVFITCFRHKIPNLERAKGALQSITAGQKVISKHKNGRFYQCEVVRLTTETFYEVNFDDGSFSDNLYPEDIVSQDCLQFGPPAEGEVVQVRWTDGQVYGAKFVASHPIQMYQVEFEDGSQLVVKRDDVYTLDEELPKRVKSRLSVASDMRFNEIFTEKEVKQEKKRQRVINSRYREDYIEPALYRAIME
BAZ2B inh – inhibitors of human BAZ2B bromodomain; AlphaScreen BAZ2B-H3K14Ac peptide displacement; AID 504333; Potency, µM (titrated, usually from 114 µM), inactives show top-dose activity change, negative = inhibition, most hits filed as inhibitors; 360,000 compounds, 4.4% hits; further: on the % scale 0 is the no-effect control and ±100 the full control effect; nearly all actives have a fitted effect of over 60% in size
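In this displacement format the biotinylated H3(5-23) peptide acetylated at Lys14 serves as ligand at 50 nM, with BAZ2B at 50 nM in PBS pH 7.4 containing 0.01% Tween-20. Donor and acceptor beads are 10 ug/mL final.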
HP1b binding inh – inhibitors of HP1-beta chromodomain binding to methylated histone tails. AID 540317. P83916. AlphaScreen HP1-beta / biotin-H3K9me3 peptide binding. Potency, µM (highest dose often 114 µM), without a hit: top-dose activity change, negative = inhibition, actives largely listed as inhibitors. 390,000 compounds, 0.56% hits; further: nearly all actives have a fitted effect of over 70% in size
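AlphaScreen: HP1-beta (50 nM) preformed 30 min with biotin-H3(1-18)K9me3 peptide (50 nM) in PBS pH 7.4, 0.01% Tween-20. Compound added for 30 min at RT, then streptavidin donor/nickel chelate acceptor beads (10 ug/mL) for 30 min.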
G9a inh – blocks human histone lysine methyltransferase G9a. Q96KQ7. G9a H3K9 monomethylation, AlphaScreen, 2 h. Potency, µM (doses to about 102 µM), for the others: top-dose activity, negative = inhibition, hits mostly inhibitors. 350,000 compounds, 8.8% hits; further: on the % scale 0 is the no-effect control and ±100 the full control effect; nearly all actives have a fitted effect of over 75% in size
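Signal arises when biotinylated H3K9 peptide, once monomethylated, bridges streptavidin donor and antibody-captured acceptor beads. Enzyme at 20 nM was preincubated 15 min with test compounds; peptide 500 nM and SAM 20 uM then reacted for 2 h.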
Sfp inh – Sfp phosphopantetheinyl transferase inhibition; Q9F4F7; Biochemical Sfp PPTase activity, qHTS; Potency, µM, without a hit: largest response in the series, negative = inhibition, usual class: inhibitors; 310,000 compounds, 3.5% hits; AID 1490;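 further: the enzyme is Sfp with the accession as filed and its product quenches rhodamine fluorescence; 0% = enzyme reaction without inhibitor and -100% = no enzyme wells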
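Reaction rates are the 30-min fluorescence difference (ex 525, em 598 nm) in wells containing 15 nM Sfp, 5 uM rhodamine-CoA and 12.5 uM BHQ-2-YbbR at pH 7.6 with 10 mM MgCl2.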
* hit, by the source's call; ? = inconclusive; . = not tested or not shown; [ ] = another dose, or the depositor's remark. Compounds with a hit are over-represented: about 12% of the library has one in this group of screens. The call rests on the fitted dose curve; in most records, active means well fitted curve in the direction sought with a large enough effect; inconclusive means small, poorly fitted or top-dose-only effect, or another doubt; inactive means no such curve, though single readings can be large; an effect the other way counts as inactive or inconclusive. Potency means the concentration at half of the fitted maximal effect.

SMILES	JMJD2A Tudor inh	BAZ2B inh	HP1b binding inh	G9a inh	Sfp inh
CN(C)c1ccc(CNc2ncc(Br)cc2Br)cc1	20µM*	14µM*	-66%	40µM*	-7%
COc1ccc(C2=NS(=O)(=O)N(C)C(C(=O)Nc3ccc(OC(F)(F)F)cc3)=C2)cc1	-33%	-34%	5%	14µM*	.
Cn1nnnc1Sc1ncnc2scc(-c3ccc(C(=O)OC(C)(C)C)cc3)c12	-26%	.	.	.	.
CCOC(=O)CN1C(=O)N[C@@H](c2cccc(C(F)(F)F)c2)C(C(C)=O)=C1C	-22%	.	17%	.	12%
COCCn1c(SCc2ccccc2F)nc2c([nH]c3ccccc32)c1=O	4%	1%	32%[57 µM]	7%[59 µM]	.
O=C1/C(=C/c2cccnc2)Oc2cc(OS(=O)(=O)c3ccc(F)cc3)ccc21	40µM*	-29%	-8%	-11%	-19%
COn1c(=O)c(-c2ccc(C)cc2)[n+]([O-])c2ccccc21	-13%	1%	16%	?	-4%
COc1ccc(CN(Cc2ccccc2)C(C)=O)cc1COc1ccc(NC(C)=O)cc1	-18%	.	36%	.	.
Nc1cc(-c2ccccc2)ccc1O	?	?	-22%	22µM*	-15%
COc1cc(C(=O)NC(=S)NNC(=O)c2ccc3c(c2)OCO3)cc(OC)c1OC	-13%	-5%	9%	35µM*	10%
CN1/C(=C\C(=O)COC(=O)c2ccc([N+](=O)[O-])o2)C(C)(C)c2ccccc21	-29%	?	18%	20µM*	10%
O=C(O)/C=C/C(=O)NCCc1ccccc1	?	11%	32%	-1%	6%
CCOC(=O)N1CCN(S(=O)(=O)c2ccc3c4c(cccc24)C(=O)N3)CC1	15%	0%	62%	-22%	4%
Cc1c(C(=O)Nc2cccc(Cl)c2)c2ccccn2c1CCc1ccncc1	1%	-8%	34%	-15%[59 µM]	-4%
FC(F)Oc1cccc2cccnc12	-1%	-5%	12%	-7%[59 µM]	4%
CC1CCCN(c2nc(N(C)c3ccccc3)nc(N)c2[N+](=O)[O-])C1 (stereo not drawn)	?	?	?	32µM*	12%
COc1ccc(C(=O)CSc2nc3ccccc3n2CC(=O)NC(C)(C)C)cc1	-15%	9%	20%	?	5%
CCOC(=O)CN1C(=O)C(=O)N(Cc2ccccc2)C1=O	-14%	-20%	26%	-2%	-1%
Cc1ccccc1OCC(=O)NC(=S)Nc1ccc(N2CCOCC2)c(Cl)c1	-7%	6%	5%	?	8%
COc1ccc(NC(=O)CSc2oc(-c3ccc(C)cc3)nc2S(=O)(=O)c2ccc(C)cc2)c(OC)c1	56µM*	1%	?	?	.
COc1cc(/C=C(/C#N)C(=O)NC(C)c2ccccc2)cc(OC)c1O (stereo not drawn)	-24%	?	-16%	14µM*	-9%
COc1ccc2[nH]cc(CCNc3ccnc(-c4cccnc4)n3)c2c1	.	.	.	5%[0.501 µM]	-20%
COc1ccc(CNC(=O)c2c(C)oc3c2C(=O)c2ccccc2C3=O)cc1	?	7.9µM*	8%	11µM*	10%
CCOC(=O)c1[nH]cnc1C(=O)O	2µM*	20µM*	-9%	-93%[12.7 µM]	-6%
c1coc(-c2nc3ccccc3nc2-c2ccco2)c1	?	71µM*	5%	8.9µM*	14µM*
SMILES	JMJD2A Tudor inh	BAZ2B inh	HP1b binding inh	G9a inh	Sfp inh
Cc1ccc(S(=O)(=O)c2nc(-c3ccc(F)cc3)oc2SCC(=O)NCC2CCCO2)cc1 (stereo not drawn)	-10%	5%	23%	?	-15%
COc1cc(CN(CCN(C)C)Cc2ccccc2)ccc1OCc1ccccc1	1µM*	40µM*	?	32µM*	-18%
C=CCn1c(C)cc(C(=O)COc2ccc(S(=O)(=O)N3CCCC3)cc2[N+](=O)[O-])c1C	-12%[57.1 µM]	-35%	22%	?	-1%
CCOC(=O)c1c(-c2ccc(-c3ccccc3)cc2)csc1NC(=O)C1C2CCC(O2)C1C(=O)O (stereo not drawn)	-14%[57.1 µM]	?	?	.	50µM*
CCOc1ccc(OCC)c(NC(=O)C(NS(=O)(=O)c2cccs2)c2ccccc2)c1 (stereo not drawn)	-8%	-21%	34%	-2%[59 µM]	.
CC1Cc2ccccc2N1C(=S)NC(=O)c1ccco1 (stereo not drawn)	-35%	.	?	40µM*	40µM*
COc1cccc(NC(=O)c2sc3nc(N4CCOCC4)c4c(c3c2N)CC(C)(C)OC4)c1	-8%	0%	37%	-4%[59 µM]	.
C#CCOCCOCCOCCNc1nc(N2CCN(C(=O)[C@H](CCC(=O)O)n3cc(C(N)Cc4ccc(O)cc4)nn3)CC2)nc(N2CCN(C(=O)[C@H](CCC(=O)O)n3cc(C(N)CC(C)C)nn3)CC2)n1 (stereo partly drawn)	32µM*	50µM*	-1%	?	-19%
Cc1ccsc1/C=N/NC(=O)c1ccncc1	4%	1%	33%	32%	-10%
CCCCCOc1ccccc1CN1C(=O)C(=O)c2cc(C)ccc21	18µM*	6.3µM*	?	8.9µM*	.
CCOc1cccc2cc(C(=O)NC(C)c3ccccc3)c(=N)oc12 (stereo not drawn)	-11%	-12%	26%	.	2%
COc1cc(OC)c2c(-c3ccccc3)cc(=O)oc2c1C(CC(=O)N1CCN(c2ccccc2)CC1)c1ccc(N(C)C)cc1 (stereo not drawn)	6.3µM*	8.9µM*	?	?	-13%
CCOc1cc(N2CCOCC2)c(OCC)cc1NC(=O)c1c(-c2ccccc2Cl)noc1C	45µM*	40µM*	?	35µM*	0%
Cc1ccc(C)c(N2CCN(C(=O)CSc3ccsc3[N+](=O)[O-])CC2)c1	?	?	-16%	32µM*	3%
Clc1ccc(-c2[nH]ncc2N=Nc2ccccc2)cc1	?	?	-9%	?	3%
O=C(Nc1cccnc1N1CCOCC1)c1cccs1	2%	28%	34%	26%	14%
CC(CN(C)C)CN1c2ccccc2Sc2ccc(C(F)(F)F)cc21 (stereo not drawn)	.	.	.	-46%[12.7 µM]	-7%
O=C(NCCCc1ccccc1)c1ccccc1	-1%	4%	39%	0%	23%
Clc1ccccc1-c1nc(/C=N/N2CCOCC2)c2ccccn12	?	.	?	28µM*	89µM*
COc1cc2[nH]c(=S)nc(NCc3cccnc3)c2cc1OC	-5%	-18%	64%	45µM*	-28%
CCc1nnc(NS(=O)(=O)c2ccc(Nc3ccc([N+](=O)[O-])c4nonc34)cc2)s1	?	22µM*	?	25µM*	11%
Fc1cccc(CN2CCSCC2)c1	20µM*	50µM*	?	25µM*	-18%
